Measurements from PubChem BioAssay AID652058 (Broad Institute, 2013).
Hit rate of the full screen: of about 1,200 compounds, about 870 (72%) were called active. Inconclusive results (about 3%) are left out.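 Rule for the calls: active = every test run fits a falling curve whose half-maximal concentration is at most twice the top valid dose; inconclusive = runs disagree, or flat 30 to 70% inhibition, or poor fit; inactive = every run inactive: flat, rising or weaker potency.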 The set was probably picked from earlier hits. These entries were drawn from the full list. Results with a measured potency or affinity are listed apart.

Test: blockers of HIV-1 ZM109 envelope-driven cell-cell fusion – HeLa effector, CEM target cells, luciferase, cherry-pick, dose response (AID 652058);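 note: 0% = neutral control wells and -100% = maraviroc 300 nM wells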
Settings: HeLa Env/CEM cell fusion, 16-24 h; series mostly up to 35 µM; activity change, negative = inhibition: at the top concentration

Activity change, negative = inhibition, inactive:
C[C@@H]1CN([C@@H](C)CO)C(=O)c2cccc(NC(=O)c3cnccn3)c2O[C@H]1CN(C)Cc1ccc(Cl)c(Cl)c1 95.2%
C[C@H]1CN([C@@H](C)CO)C(=O)c2cccc(NC(=O)C3CCCCC3)c2O[C@H]1CN(C)S(C)(=O)=O 11.4%
CNC[C@@H]1Oc2c(N)cccc2C(=O)N([C@@H](C)CO)C[C@@H]1C 15.9%
c1csc(-c2csc3ncnc(NCCCN4CCOCC4)c23)c1 -26.2%
Oc1ccc(C=NNc2ccccn2)c(O)c1 23.9% [at 16 µM]
COc1ccc(-c2nnc(Nc3nc4c(OC)cccc4s3)o2)cc1 5.13%
CCn1ncc(C2=NOC(C(=O)Nc3ccc(C)cc3)C2)c1C (stereo not given) 6.73% [at 16 µM]
Cc1ccc(-n2nnnc2-c2cnn(-c3ccc(F)cc3)c2C(F)(F)F)cc1 4.65%
C[C@@H]1CN([C@H](C)CO)C(=O)c2cc(NS(=O)(=O)c3ccc(F)cc3)ccc2O[C@H]1CN(C)Cc1ccc(C(F)(F)F)cc1 -41.2%
CNC[C@H]1Oc2c(NC(=O)Nc3ccc(C(F)(F)F)cc3)cccc2C(=O)N([C@@H](C)CO)C[C@H]1C 39.4% [at 16 µM]
C[C@H](CO)N1C[C@H](C)[C@H](CN(C)C(=O)Nc2ccccc2)Oc2c(NS(=O)(=O)c3ccc(F)cc3)cccc2C1=O 84.3% [at 16 µM]
Cc1ccc(-n2ncc3c(N4CCN(c5ccccc5)CC4)ncnc32)c(C)c1 181%
Cc1ccc(Cn2ncc3c(N4CCN(c5ccc(C)cc5)CC4)ncnc32)cc1 -44.6%
COc1cccc(CNc2nc(NCc3ccccc3OC)nc3ccsc23)c1 -21.1%
CCOc1ccc(-c2cc(CCCC(=O)Nc3cccc(OC)c3)no2)cc1 71.3%
Cc1cc(C(C)(C)C)oc1C(=O)N(CC(=O)NC1CCCC1)Cc1ccc(Cl)cc1 -42.4%
CCCc1cc(C(=O)NCc2ccc(OC)cc2)no1 28.6%
O=C(CC1C(=O)NCCN1Cc1cccc(F)c1)NC1CCCCC1 (stereo not given) -44.7%
CCN(CCn1cccn1)C(=O)CC1C(=O)NCCN1CCc1ccccc1 (stereo not given) -40.9%
COc1ccc(-c2cn3c(C)c(C(=O)Nc4cccc(NC(C)=O)c4)sc3n2)cc1 -22% [at 16 µM]
Cn1cc(S(=O)(=O)N2CCOCC2)cc1C(=O)Nc1cccc(Cl)c1 -25.3%
COc1cccc(CN2CCC2(C)C(=O)Nc2cccc(Oc3ccccc3)c2)c1OC (stereo not given) -31.8%
CC(=O)c1ccc([C@H]2C[C@@]34CN(C(=O)OC(C)(C)C)S(=O)(=O)[C@H]3C[C@H]2O4)cc1 40.5%
c1ccc(Cc2cnc(N3CCN(Cc4csc5ccccc45)CC3)nc2)cc1 16.5%
O=C(NNC(=O)C(c1ccccc1)c1ccccc1)c1ccccn1 -20.2%
CC(C)(C)n1nc(Cc2cccc3ccccc23)c2c(N)ncnc21 16.9%
C[C@@H]1CN([C@H](C)CO)C(=O)c2cccc(NC(=O)c3ccncc3)c2O[C@@H]1CN(C)Cc1ccc(C(=O)O)cc1 -18.2%
COc1ccccc1N1CCN(Cc2ccc(O)c3ncccc23)CC1 41.3%
O=C(Nc1ccc(CN2CCOCC2)cc1)c1ccc(-c2cccc(Cl)c2)o1 117%
Cc1cc(C)nc(/N=C(\N)Nc2ccc(CC(=O)OC(C)C)cc2)n1 38.8%
CCC(=O)NC(=S)Nc1cccc(Cl)c1N1CCCCC1 43.4%
COc1ccc([Si](C)(C)[C@H]2[C@H](CCO)O[C@@]3(C(=O)N(Cc4cccc(N5CCOC5=O)c4)c4ccccc43)[C@@H]2C)cc1 -36.4%
O=C(Nc1cccn(Cc2c(Cl)cccc2Cl)c1=O)c1ccc(Cl)cc1 55.6%
O=C(NCc1ccccc1)c1ccc(C(=O)NCc2ccccc2)cc1 -58.9%
COc1ccc(NC(=O)C2(C)CCN2Cc2ccccc2OC(F)F)cc1OC (stereo not given) -0.246%
CCOC(=O)c1cnc2ccc(OCC)cc2c1NCc1ccccc1OC 69% [at 16 µM]
COc1ccc(OC2C(=O)N(Cc3ccc4c(c3)OCO4)C2c2cccs2)cc1 (stereo not given) -20%
Cc1cc(C(=O)N2CCC(C(=O)O)CC2)c(C(F)(F)F)o1 -39.7%
CCOc1ccc(OCc2cccc(C(=O)N/N=C/c3cccnc3)c2)cc1 -7.2%
CCCOc1ccc(C(F)(F)F)cc1NC(=O)CCc1c(C)noc1C -36.3%
Cc1ccc(C)c(CNc2ccc(S(=O)(=O)N3CCCCC3)cc2)c1 -10.3%
Cc1ccc(S(=O)(=O)N[C@H]2C=C[C@H](CC(=O)N3CCC(Cc4ccccc4)CC3)O[C@H]2CO)cc1 45.1%
CCCNC(=O)C[C@H]1C[C@H]2c3cc(NC(=O)CN(C)C)ccc3O[C@H]2[C@H](CO)O1 0%
CCCNC(=O)C[C@H]1C[C@H]2c3cc(NC(=O)CN(C)C)ccc3O[C@H]2[C@@H](CO)O1 -10.1%
O=C(C[C@@H]1C[C@H]2c3cc(NC(=O)Nc4ccc(F)cc4)ccc3O[C@H]2[C@H](CO)O1)NCC1CC1 105%
O=C(Nc1ccc(F)cc1)Nc1ccc2c(c1)[C@H]1C[C@@H](CC(=O)N3CCCCC3)O[C@H](CO)[C@H]1O2 58.6%
O=C(C[C@@H]1C[C@H]2c3cc(NC(=O)NC4CCCCC4)ccc3O[C@H]2[C@@H](CO)O1)NCc1ccncc1 4.35%
CN1CCN(C(=O)C[C@H]2C[C@@H]3c4cc(NS(C)(=O)=O)ccc4O[C@@H]3[C@H](CO)O2)CC1 -13.8%
O=C1c2cccnc2C(Nc2ccc(S(=O)(=O)N3CCCCC3)cc2)N1Cc1ccccc1 (stereo not given) -24.9%
COc1ccc(COC(=O)C2=C(C)NC(=O)NC2c2ccc(OC)cc2)cc1 (stereo not given) -25.8%
Cc1cccc(NC(=O)C2CCN(S(=O)(=O)c3ccc4c(c3)OCCCO4)CC2)n1 -15.6%
CCc1ccc(-c2nc(CN3CCC(C(=O)NCCc4ccc(OC)c(OC)c4)CC3)c(C)o2)cc1 -27.3%
O=C(Nc1ccc(N2CCN(C(=O)c3ccccc3)CC2)c(Cl)c1)c1cccnc1 -32.6%
COc1ccccc1CCNCc1ccc(OC)c(OCc2ccccc2)c1 -24.2%
CCN1C(=O)[C@H]2[C@@H](c3ccc(C(F)(F)F)cc3)N[C@]3(CCCN(Cc4ccccc4)C3=O)[C@H]2C1=O 94.4%
Cc1ccc(-n2nc3c(c2NC(=O)c2ccco2)CS(=O)C3)cc1 (stereo not given) 89.7%
FC(F)(F)c1nc(-c2cccs2)ncc1-c1nnnn1-c1ccc(Cl)cc1 130%
C[C@H](CO)N1C[C@H](C)[C@H](CN(C)S(=O)(=O)c2ccc(F)cc2)Oc2ccc(NS(=O)(=O)c3ccccc3)cc2CC1=O -27.6%
Cc1ccc(S(=O)(=O)Nc2ccc3c(c2)C(=O)N([C@H](C)CO)C[C@@H](C)[C@H](CN(C)S(=O)(=O)c2ccc(F)cc2)O3)cc1 13.2%
C=CCN1C(=S)CC(c2ccccc2)=Nc2ccccc21 30.2%
CC1CCCN(C(=O)c2ccc(S(=O)(=O)N3CCC(c4nc5ccccc5s4)CC3)cc2)C1 (stereo not given) -24.4%
CS(=O)(=O)Nc1ccc2c(c1)[C@H]1C[C@H](CC(=O)NCc3ccc(-c4ccccc4)cc3)O[C@H](CO)[C@H]1O2 19.1%
CS(=O)(=O)Nc1ccc2c(c1)[C@@H]1C[C@@H](CC(=O)N3CCc4ccccc4C3)O[C@H](CO)[C@@H]1O2 2.24%
CS(=O)(=O)Nc1ccc2c(c1)[C@H]1C[C@H](CC(=O)N3CCc4ccccc4C3)O[C@H](CO)[C@H]1O2 1.72%
CCN(c1nc(N)c(C(=O)N=C(N)N)nc1Cl)C(C)C -2.13% [at 16 µM]
CCN(CC)CCN(C(=O)c1cc(Cl)sc1Cl)c1nc2cc3c(cc2s1)OCO3 21.8%
CCC(=O)N(C)C(c1ccccc1Cl)c1nnnn1-c1c(C)cccc1C (stereo not given) 35.5%
O=C(O)C[C@@H]1C=C[C@H](NC(=O)Nc2ccccc2)[C@H](CO)O1 15.4%
O=C(O)C[C@@H]1C=C[C@@H](NC(=O)Nc2ccccc2)[C@H](CO)O1 80%
Cc1nc2ccccc2c2oc(C(=O)NCc3ccc4c(c3)OCO4)cc12 115%
O=C(Nc1ccc(Cl)cc1)C1CCCN(C2=NS(=O)(=O)c3ccccc32)C1 (stereo not given) -20.3% [at 16 µM]
C[C@H]1CN([C@@H](C)CO)C(=O)Cc2cc(NS(=O)(=O)c3ccccc3)ccc2O[C@@H]1CN(C)Cc1ccc(Cl)c(Cl)c1 -31.9%
COc1cc(-c2c(-c3cc(OC)c(OC)c(OC)c3)noc2C)ccc1F 138%
CC1Cc2cc(-c3csc(NC(=O)Cc4cccs4)n3)ccc2N1S(C)(=O)=O (stereo not given) 102% [at 16 µM]
COCCCn1c(-c2ccc(S(=O)(=O)N3CCOCC3)cc2)csc1=Nc1ccccc1 -3.14%
O=C(Nc1nc(COc2ccccc2)cs1)C12CC3CC(CC(C3)C1)C2 -16.3%
COc1ccc(S(=O)(=O)n2ccc(-c3ccc(OCCN(C)c4ccccn4)cc3)n2)cc1 7.14% [at 16 µM]
COc1ccccc1S(=O)(=O)Cc1ccc(C(=O)N2CCN(c3cccc(Cl)c3)CC2)o1 188% [at 16 µM]
O=C(c1ccccc1F)N1CCN(Cc2cccc(Cl)c2)CC1 -9.33%
COc1ccc(OCC(=O)Nc2ccccc2N2CCCCC2)cc1 271%
CCOC(=O)C1CCN(C(=O)c2ccc3c(c2)C(=O)N(c2ccccc2C)C3=O)CC1 41%
Cc1cc(Cl)ccc1OCC(=O)NNC(=O)C1CSC2(C)CCC(=O)N12 (stereo not given) 14.6%
CS(=O)(=O)N1CCN(c2ccccc2NC(=O)C(c2ccccc2)c2ccccc2)CC1 -0.512%
O=C(c1ccc(Cl)s1)N1CCN(c2nc3ccccc3s2)CC1 -41.6%
CCOC(=O)c1cccc(NS(=O)(=O)c2ccc(NC(C)=O)cc2)c1 61.5%
O=C(Nc1ccc(CN2CCS(=O)(=O)CC2)cc1)c1ccc(C(F)(F)F)cc1 -27.4%
O=C(Nc1cc2c3c(c1)CC(=O)N3CCC2)c1ccc(Cl)cc1 162%
C=CC[n+]1c(-c2ccc(C)cc2)csc1NNC(=O)Nc1ccccc1 -55.6% [at 16 µM]
Cc1noc(C)c1S(=O)(=O)N(C)C[C@H]1Oc2ccc(NC(=O)Nc3ccccc3)cc2CC(=O)N([C@H](C)CO)C[C@H]1C 18%
N#C/C(=N\Nc1ccc(Cl)cc1)C(=O)c1ccccc1 7.69%
